A short description of assay [1]: Tanguay_ZF_120hpf_PE_legacy: (Legacy) Oregon State University Tanguay Lab 120 Hour Post-fertilization zebrafish Assay for Pericardial Edema (AID 2283640).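 On AC50: potency for increased incidence of pericardial edema versus DMSO baseline.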 Put shortly:
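Static waterborne exposure, 5D wild-type embryos, 28C, to 120 hpf; final DMSO 0.64% (vol/vol). Binary PE call at 120 hpf by brightfield; fitted upward vs DMSO baseline. 5uM trimethyltin chloride as positive control.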

Assay [2] is described as follows: Tanguay_ZF_120hpf_BRAI_legacy: (Legacy) Oregon State University Tanguay Lab 120 Hour Post-fertilization zebrafish Assay for Brain Malformation (AID 2283641). Put shortly:
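Read-out: binary brain morphology call at 120 hpf (brightfield), fitted in gain-of-signal direction vs DMSO. Wild-type Tropical 5D embryos, static exposure, 28C, 0.64% DMSO final; 5uM trimethyltin chloride as positive control.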

Assay [3] in a line: Tanguay_ZF_120hpf_SOMI_legacy: (Legacy) Oregon State University Tanguay Lab 120 Hour Post-fertilization zebrafish Assay for Somite Malformation (AID 2283647). An outline of the steps:
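Binary brightfield scoring of somite defects at 120 hpf in 5D wild-type larvae; one dechorionated embryo per well, static exposure from 6 hpf, 28C, sealed and dark. Final DMSO 0.64%; trimethyltin chloride 5uM positive control.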

Assay [4] is described as follows: Tanguay_ZF_120hpf_PFIN_legacy: (Legacy) Oregon State University Tanguay Lab 120 Hour Post-fertilization zebrafish Assay for Pectoral Fin Malformation (AID 2283648).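 Further: each larva judged yes or no for fin defect by brightfield with dead larvae skipped.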 An outline of the steps:
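Dechorionated Tropical 5D wild-type zebrafish embryos, one per well, statically exposed from 6 to 120 hpf at 28C with 0.64% DMSO final. Pectoral fin malformation scored present/absent by brightfield at 120 hpf; not scored in dead embryos.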

Assay [5] is described as follows: Tanguay_ZF_120hpf_CIRC_legacy: (Legacy) Oregon State University Tanguay Lab 120 Hour Post-fertilization zebrafish Assay for Circulatory Malformation (AID 2283651). Put shortly: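 Dechorionated wild-type 5D zebrafish embryos, one per well, statically exposed from 6 to 120 hpf at 28C with 0.64% DMSO; circulatory malformation scored present/absent by brightfield microscopy at 120 hpf, dead embryos excluded.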

The nature of assay [6]: Tanguay_ZF_120hpf_SWIM_legacy: (Legacy) Oregon State University Tanguay Lab 120 Hour Post-fertilization zebrafish Assay for Swim Bladder Malformation (AID 2283654).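 Further: swim bladder malformation in each larva scored yes or no under brightfield.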 Put shortly:
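Dechorionated wild-type Tropical 5D zebrafish embryos, one per well from 6 hpf, were statically exposed at 28C until 120 hpf in 0.64% DMSO. Swim bladder malformation scored as present/absent by brightfield microscopy; not scored in dead larvae.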

The nature of assay [7]: Tanguay_ZF_120hpf_TRUN_legacy: (Legacy) Oregon State University Tanguay Lab 120 Hour Post-fertilization zebrafish Assay for Truncated Body (AID 2283655). Put shortly:
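Whole-embryo zebrafish screen: dechorionated 5D embryos, static exposure 6–120 hpf, 28C, sealed foil-covered plates, 0.64% DMSO. Binary truncation call; gain of signal versus DMSO baseline.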

A short description of assay [8]: Tanguay_ZF_120hpf_NC_legacy: (Legacy) Oregon State University Tanguay Lab 120 Hour Post-fertilization zebrafish Assay for Notochord and Tail Malformation (AID 2283656). An outline of the steps:
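Dechorionated Tropical 5D wild-type zebrafish embryos, one per well from 6 hpf, statically exposed to 120 hpf at 28C in 0.64% DMSO final. Notochord distortion scored present/absent by brightfield; dead embryos excluded.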

Assay [9] can be described thus: CCTE_Padilla_ZF_144hpf_TERATOSCORE: (Legacy) CCTE's 144 Hour Post-fertilization zebrafish Assay Teratoscore, Padilla Lab (AID 2283679; active means hit-call score of the fitted dose curve at least 0.9, where 1 is the maximum; inactive means score below 0.9;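 on AC50: zebrafish embryos with chorions exposed by immersion from 6-8 hpf to 5 dpf with daily renewal; teratogenicity score from eye scoring of death hatching and malformations at 144 hpf; higher score means more developmental defects relative to DMSO baseline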). Put shortly: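 Larvae scored by eye at 144 hpf for death, hatching and malformations after a day in clean Hanks'. Before that, daily-renewed exposure at 80 uM (0.4% DMSO, 26C) from roughly 6-8 hpf through 5 dpf, 4 embryos per chemical.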

The nature of assay [10]: STM_H9_OrnithineISnorm_perc: Stemina devTOX quickPredict H9 human embryonic stem cell (hESC)-based Assay for Ornithine (ORN) Metabolite Biomarker, Normalized (AID 2283712; active means hit-call score of the fitted dose curve at least 0.9, where 1 is the maximum; inactive means score below 0.9;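 further: ornithine released into spent medium during last day measured by mass spectrometry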). Put shortly: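 Undifferentiated H9 hESCs exposed 72 h with daily media and compound renewal; final 24-h conditioned medium analysed by UPLC-HRMS. Ornithine peak area normalised to spiked C13 standard and to median 0.1% DMSO control; viability by CellTiter-Fluor.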

The nature of assay [11]: Tanguay_ZF_120hpf_TR_legacy: (Legacy) Oregon State University Tanguay Lab 120 Hour Post-fertilization zebrafish Assay for Touch Response (AID 2283667). An outline of the steps: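 Tropical 5D wild-type zebrafish embryos statically exposed to 120 hpf at 28°C, sealed and dark-covered, 0.64% DMSO final; touch response scored as present/absent by brightfield microscopy at 120 hpf. Trimethyltin chloride 5 uM positive control; dead embryos not scored.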

A short description of assay [12]: Tanguay_ZF_120hpf_CFIN_legacy: (Legacy) Oregon State University Tanguay Lab 120 Hour Post-fertilization zebrafish Assay for Caudal Fin Malformation (AID 2283649). An outline of the steps: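 Dechorionated 5D wild-type zebrafish, static exposure 6–120 hpf, 28C, sealed and dark, 0.64% v/v DMSO final. Binary fin-malformation call at 120 hpf, brightfield; gain of signal vs DMSO baseline.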

Assay [13] in a line: Tanguay_ZF_120hpf_PIG_legacy: (Legacy) Oregon State University Tanguay Lab 120 Hour Post-fertilization zebrafish Assay for Pigmentation Malformation (AID 2283650). An outline of the steps: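 Dechorionated Tropical 5D wild-type embryos, one per well from 6 hpf, statically exposed at 28C in the dark until 120 hpf, 0.64% DMSO final. Pigmentation scored present/absent by brightfield microscopy; dead embryos not scored; fitted versus DMSO.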

The test system of assay [14] is Thyroperoxidase (TPO), gene 54314. As to the kind of experiment: CCTE_Simmons_AUR_rTPO: CCTE's Amplex UltraRed Assay for Thyroperoxidase (TPO) Inhibition, Simmons Lab (AID 2283662).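 Further: potency for loss of signal meaning inhibition of peroxidase activity.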 Put shortly: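 Cell-free peroxidase activity assay using rat thyroid gland microsomes with excess H2O2 (300 uM) and 25 uM Amplex UltraRed. Compounds tested from 5 nM to 87.5 uM; fluorescence measured after 30 min at 37C, analysed relative to DMSO baseline.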

A short description of assay [15]: CCTE_Simmons_CellTiterGLO_HEK293T: Viability Assessment in CCTE's Assays for Thyroperoxidase (TPO) Inhibition, Simmons Lab (AID 2283665).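 Further: cells exposed to compound for 24 h before readout; actives reduce ATP signal below DMSO vehicle meaning cytotoxicity.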 Put shortly:
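HEK293T cells in DMEM with 1% FBS, dosed 24 h at 37C with 8 concentrations, 5 nM–87.5 uM final, 0.5% DMSO. ATP measured by CellTiter Glo luminescence; loss of signal vs DMSO, three biological replicates.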

Read-out in assay [16]: kallikrein-3 (KLK3), KLK3 (gene 354)
As to the kind of experiment: LTEA_HepaRG_KLK3: Life Technologies and Expression Analysis (LTEA) Assay for kallikrein-3 (KLK3) using HepaRG (AID 2283652; active means hit-call score of the fitted dose curve at least 0.9, where 1 is the maximum; inactive means score below 0.9). Particulars: mRNA level, 48 h; actives raise or lower the signal. An outline of the steps:
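Differentiated human HepaRG cells in serum-free induction medium exposed 48 h in duplicate, eight-point half-log series from 100 uM in 0.5% DMSO. KLK3 mRNA by qRT-PCR, normalised to ACTB, GAPDH, POLR2A; bidirectional fit versus DMSO.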

Read-out in assay [17]: solute carrier (SLC22A6), SLC22A6 (gene 9356)
Kind of assay: LTEA_HepaRG_SLC22A6: Life Technologies and Expression Analysis (LTEA) Assay for solute carrier (SLC22A6) using HepaRG (AID 2283653; active means hit-call score of the fitted dose curve at least 0.9, where 1 is the maximum; inactive means score below 0.9). Particulars: mRNA level, 48 h; actives raise or lower the signal. An outline of the steps:
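HepaRG, human liver line; 48 h chemical exposure; 8-pt half-log series from 100 uM in 0.5% DMSO, duplicate wells. Readout: TaqMan qRT-PCR of SLC22A6 mRNA, housekeeping-normalised; bidirectional curve fit vs DMSO baseline.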

Read-out in assay [18]: solute carrier (SLC10A1), SLC10A1 (gene 6554)
Kind of assay: LTEA_HepaRG_SLC10A1: Life Technologies and Expression Analysis (LTEA) Assay for solute carrier (SLC10A1) using HepaRG (AID 2283657; active means hit-call score of the fitted dose curve at least 0.9, where 1 is the maximum; inactive means score below 0.9). Particulars: mRNA level, 48 h; actives raise or lower the signal. Put shortly:
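HepaRG cells (single lot) exposed 48 h in serum-free induction medium, 8-point half-log series from 100 uM top in 0.5% DMSO, duplicate. SLC10A1 mRNA by qRT-PCR normalised to ACTB, GAPDH, POLR2A; bidirectional fit versus DMSO.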

Read-out in assay [19]: matrix metalloproteinase-1 (MMP1), MMP1 (gene 4312)
As to the kind of experiment: LTEA_HepaRG_MMP1: Life Technologies and Expression Analysis (LTEA) Assay for matrix metalloproteinase-1 (MMP1) using HepaRG (AID 2283658; active means hit-call score of the fitted dose curve at least 0.9, where 1 is the maximum; inactive means score below 0.9). The note with it: mRNA level, 48 h; actives raise or lower the signal. An outline of the steps:
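MMP1 transcript read by TaqMan qRT-PCR (Fluidigm array) after 48 h chemical exposure of HepaRG cells in serum-free induction medium. Eight-point half-log series, top 100 uM, 0.5% DMSO vehicle. Bidirectional curve fit against DMSO baseline.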

Read-out in assay [20]: Cytochrome P450 (CYP24A1_1), CYP24A1 (gene 1591)
As to the kind of experiment: LTEA_HepaRG_CYP24A1_1: Life Technologies and Expression Analysis (LTEA) Assay for Cytochrome P450 (CYP24A1_1) using HepaRG (AID 2283671; active means hit-call score of the fitted dose curve at least 0.9, where 1 is the maximum; inactive means score below 0.9). The note with it: mRNA level, 48 h; actives raise or lower the signal. Put shortly: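 Differentiated human HepaRG cells in serum-free induction medium, exposed 48 h in duplicate to eight half-log concentrations from 100 uM top, 0.5% DMSO. Transcript measured by TaqMan qRT-PCR, normalised to ACTB, GAPDH, POLR2A; bidirectional fitting versus DMSO.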

Records with an inconclusive call do not appear. Calls of active or inactive are those of the source. How the source made its calls, unless noted: active means hit-call score of the fitted dose curve at least 0.9, where 1 is the maximum; inconclusive means response in the unintended direction; inactive means score below 0.9.

The values below come from PubChem BioAssay (EPA / NIEHS).

In the case of `O=C(O)c1cccnc1`, the call in assay [1], in assay [2], in assay [3], in assay [4], in assay [5] and in assay [6] was inactive. Also, the call in [7], in assay [8], in [9] and in assay [10] was inactive.

In the case of `C=CCCCCCCCCCCCC`, the result in assay [1], in assay [2], in [3], in assay [4], in assay [5] and in [6] was inactive. For the same molecule, the call in [7], in assay [8], in assay [11] and in [9] was inactive.

For `CCOCCOCCO`, the call in [1], in assay [2], in [3], in assay [4], in [12] and in [13] was inactive. Besides, the result in [5], in assay [6], in assay [7], in assay [8] and in assay [11] was inactive.

With `Oc1ccc(O)cc1`, the molecule was called inactive in assay [1], in [2], in [3], in [4], in [13] and in [7]. Besides, the molecule was called inactive in assay [11]. Moreover, the AC50 – broadly, the concentration giving half of the maximal activity seen – was 0.767 µM (active) in assay [14], 35.4 µM (active) in assay [15] and 15.6 µM (active) in [9].

On to `COC(=O)CCCC(=O)OC`, for which the result in assay [1], in [2], in [3], in assay [4], in [12] and in assay [6] was inactive. For the same molecule, the molecule was classed as inactive in [7], in [8] and in assay [11]. In addition, in [9], the AC50 is 62.7 µM (active).

As to `O=[Si]=O`, the call in assay [1], in [2], in [3], in assay [4], in assay [12] and in [13] was inactive. For the same molecule, the molecule was classed as inactive in assay [5], in [6], in assay [7], in [8], in assay [11] and in assay [9].

For the molecule `C=CCc1ccc(OC)c(OC)c1`, the outcome in assay [1], in [2], in assay [3], in assay [4], in assay [13] and in [5] was inactive. Also, the molecule was called inactive in assay [6], in assay [7] and in assay [8].

On to `CCCCCCC(C=O)=Cc1ccccc1`, for which the outcome in assay [1], in assay [2], in assay [3], in assay [4], in assay [13] and in assay [5] was inactive. In addition, the molecule was classed as inactive in [6], in [7], in assay [8] and in assay [11]. Besides, in [9], the half-maximal activity concentration (AC50) is 13.9 µM (active).

With `CCCC[C@H]1CN(CC2CCOCC2)C(=O)OC12CCN(C1(C)CCN(C(=O)c3c(C)ncnc3C)CC1)CC2`, the molecule was called inactive in [1], in assay [2], in assay [3], in [4], in assay [12] and in [13]. Further, the result in assay [5], in assay [6], in [7], in [8], in [11] and in [9] was inactive. For the same molecule, the outcome in assay [10] was inactive.

For `CCC(C)N(C)C(=O)c1cc2ccccc2c(-c2ccccc2Cl)n1` (centres undefined), the AC50 in assay [1] is 6.53 µM (active); in assay [6], 18.5 µM (active); in assay [18] it was 37.7 µM (active); in assay [11], 26.8 µM (active); in [9], 16.3 µM (active). Besides, the call in [2], in [3], in assay [4], in assay [12], in assay [13] and in [5] was inactive. The molecule was classed as inactive in assay [16], in assay [17], in assay [7], in assay [8], in assay [19] and in assay [20]. In assay [10], the result was inactive.
